Shown is part of a subset that was picked to be rich in hits.
ST2 inh – inhibitors of human ST2 (IL1RL1) binding to IL-33, primary screen, biochemical, AlphaLISA | AlphaLISA ST2-Fc/biotin-IL-33 interaction, 1 h | Interleukin-1 receptor-like 1 (Homo sapiens), Q01638 | hit rate 2.3% among 78,000 | inhibition, % for hits at 17 µM | AID 1259354, 2018; in the data active means inhibition above about 30%
Target sequence (Q01638 whole entry, looked up): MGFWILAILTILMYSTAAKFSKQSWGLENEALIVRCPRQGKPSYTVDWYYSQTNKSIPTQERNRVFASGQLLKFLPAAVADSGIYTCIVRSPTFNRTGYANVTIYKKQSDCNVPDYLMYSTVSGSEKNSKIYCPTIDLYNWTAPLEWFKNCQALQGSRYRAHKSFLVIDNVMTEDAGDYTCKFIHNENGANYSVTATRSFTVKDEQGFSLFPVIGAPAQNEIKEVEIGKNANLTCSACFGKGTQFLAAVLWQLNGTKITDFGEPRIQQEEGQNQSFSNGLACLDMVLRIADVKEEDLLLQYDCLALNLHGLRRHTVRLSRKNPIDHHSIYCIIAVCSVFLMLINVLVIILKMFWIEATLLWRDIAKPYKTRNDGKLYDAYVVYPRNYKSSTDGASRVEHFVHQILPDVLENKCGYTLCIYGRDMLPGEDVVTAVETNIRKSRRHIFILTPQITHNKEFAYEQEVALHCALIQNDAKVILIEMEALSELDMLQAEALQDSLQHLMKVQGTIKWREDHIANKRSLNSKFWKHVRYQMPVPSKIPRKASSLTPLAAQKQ
Numbers without * were called inactive; i = inactive; ! = not confirmed by another sample.

SMILES	ST2 inh
CC1=C(C(=O)OCc2ccc(C)cc2)C(c2ccccc2Cl)NC(=O)N1 (stereo not drawn)	i
N#C/C(=C\c1ccccc1[N+](=O)[O-])c1nc(-c2ccc(Cl)c(Cl)c2)cs1	i
O=C(C1CC1)N1CCc2cc(S(=O)(=O)NCc3ccco3)ccc21	i
Cc1cccc2[nH]c(-c3ccc(NC(=O)c4ccc(N)cc4)cc3)nc12	i
Cc1oc(-c2ccccc2Cl)nc1CSCC(=O)NCc1ccc2c(c1)OCO2	i
O=C1/C(=C/c2ccc(Cl)c([N+](=O)[O-])c2)Sc2ccccc21	i
Cc1nonc1OCC(C)(COc1nonc1C)Nc1ccc([N+](=O)[O-])cc1[N+](=O)[O-]	40%*
COc1ccc(C=C2C(=O)OC3(CCCCC3)OC2=O)cc1O	i
O=C(CC[C@@H]1CNC(=O)[C@@H]2C[C@H](NC(=S)NCCN3CCOCC3)CN12)NCc1ccccc1	31%*
NNc1nc2ccccc2s1	68%*
CCOc1ccc(NC(=O)Cc2ccc(OC)cc2)cc1	i
Fc1ccc(F)c(C2c3[nH]c4ccccc4c3CCN2Cc2ccccn2)c1 (stereo not drawn)	i
c1ccc2sc([C@H]3CCN(C4CCOCC4)C3)nc2c1	i
O=C(Nc1c[nH]c(=O)[nH]c1=O)c1ccc(Oc2ccc(C(=O)Nc3c[nH]c(=O)[nH]c3=O)cc2)cc1	36%*
CN1CCN(C(=O)c2cccc([N+](=O)[O-])c2)CC1	i
CCCN(CCC)C(=O)[C@H]1C(C(=O)O)[C@H]2C=C[C@@H]1C2 (stereo partly drawn)	i
O=C(O)c1ccccc1C1CCN(C(=O)c2ccc3cc[nH]c3c2)C1 (stereo not drawn)	i
Cc1csc2ncc(C(=O)Nc3ccc(F)c(Cl)c3)c(=O)n12	i
Cc1ccc(Oc2ccc(C#N)c(C#N)c2)cc1C	i
COc1ccc(S(=O)(=O)Nc2cc(C)ccc2C)cc1	i
COc1ccc(NC(=O)CC2SC(N)=NC2=O)c([N+](=O)[O-])c1 (stereo not drawn)	i
O=C(O)C1CN(C(=O)c2cc(-n3cccn3)ccc2Cl)CCN1 (stereo not drawn)	i
Cc1cc(C)nc(NS(=O)(=O)c2ccc(NC(=O)c3ccc(Br)cc3)cc2)n1	i
N#CSCc1ccc([N+](=O)[O-])cc1	i
CC(Sc1nc2c(c(=O)n1-c1ccc(F)cc1)SCC2)c1ccccc1 (stereo not drawn)	i
SMILES	ST2 inh
CC(Oc1ccccc1)C(=O)Nc1c(C(=O)Nc2ccccc2F)oc2ccccc12 (stereo not drawn)	i
Cc1ccc(NCC(=O)c2ccc([N+](=O)[O-])cc2)cc1	36%*
CCN(Cc1ccncc1)C(=O)CCC(=O)Nc1ccc(F)c(Cl)c1	i
CCc1ccccc1S(=O)(=O)N1CCN(c2cc(-c3cccc(OC)c3)ncn2)CC1	i
O=C(Nc1cccc([N+](=O)[O-])c1)c1cc(I)ccc1Cl	i
CC(=O)Nc1ccc2oc(-c3ccc(Cl)cc3)nc2c1	i
CC(C)c1ccc(NC2=NS(=O)(=O)c3ccccc32)cc1	i
CCN1C(=O)C2(OCCO2)c2cc([N+](=O)[O-])ccc21	i
N[C@H](CCC(=O)NCS(=O)(=O)O)C(=O)O	85%*
CCOc1ccccc1NS(=O)(=O)c1cc([N+](=O)[O-])ccc1C	i
OC1CCN(Cc2ccc(F)cc2F)CC1	i
N#CC1=C(N)Oc2cc(N)ccc2C1c1cccc(I)c1 (stereo not drawn)	i
O=C(Nc1c2c(nn1-c1ccc(Cl)cc1)CSC2)c1ccccc1Br	i
CN1CCN(c2cc(N3CCN(CCO)CC3)ccc2[N+](=O)[O-])CC1	i
Fc1cccc2sc(N3CCN(c4ccccc4)CC3)nc12	i
CSC1=N/C(=C\c2ccccc2OCc2ccccc2)C(=O)S1	64%*
Fc1c(F)c(F)c2c(cnn2-c2ccccc2)c1F	i
O=C(Nc1ccc(I)cc1)c1ccc(Cl)cc1Cl	i
CC(C)c1cc(C(=O)NC(C)c2ccccc2-n2cccn2)n(C)n1 (stereo not drawn)	i
NC(=O)c1cnc2n1CCN(C(=O)COCc1ccccc1)C2	i
CCOC(=O)C(CC)Sc1nc2c(c(=O)n1-c1ccc(C)cc1)SCC2 (stereo not drawn)	i
CC(=O)N1/C(=C/c2ccc(N(C)C)cc2)C(=O)c2ccccc21	66%*
CC(=O)Nc1ccc(C(=O)NCCCSc2nnc(C)s2)cn1	i
CCOc1ccc(NC(=O)c2ccccc2F)cc1	i
COc1ccc(N=Cc2c(O)n(-c3ccccc3C)c(=O)c3ccccc23)cc1OC	48%*
SMILES	ST2 inh
Cc1cc(C)nc(NS(=O)(=O)c2ccc(NC(=O)c3cc4ccccc4oc3=O)cc2)n1	i
CCCCCn1c(N)c(C#N)c2nc3ccccc3nc21	i
Cc1ccc(S(=O)(=O)N2CCCCC2)cc1	i
CN(CC(O)Cn1c2ccccc2c2ccccc21)S(=O)(=O)c1ccc(Br)cc1 (stereo not drawn)	i
Cc1[nH]n(-c2ccccc2)c(=O)c1C(c1ccco1)c1c(C)[nH]n(-c2ccccc2)c1=O	51%*
CC1(C)CC(=O)C2=C(C1)Nc1ccccc1N(C(=O)Cc1ccc(Cl)cc1)C2c1ccco1 (stereo not drawn)	i
Cc1c(-c2nc3ccccc3c(=O)o2)cccc1[N+](=O)[O-]	30%*
O=[N+]([O-])c1ccc(N2CCN(CCc3ccccc3)CC2)cc1	i
O=C(CS(=O)(=O)c1cn(Cc2ccccc2Cl)c2ccccc12)NC1CCCCC1	32%*
COc1ccc(/C=C2/C(=O)c3ccc(C(=O)O)cc3C2=O)cc1OC	i
CC(=O)N1CCN(Cc2cccc(OCC(O)CN3CCCCCC3)c2)CC1 (stereo not drawn)	i
CCCCN(Cc1ccco1)C(=O)c1c(C)nn(CC)c1C	i
Cc1ccc(-c2ccc(C=C3C(=O)OC(C)(C(C)(C)C)OC3=O)o2)cc1[N+](=O)[O-] (stereo not drawn)	i
COC(=O)c1ccc2c(c1)nc(N1C[C@@H]3C[C@H](C1)[C@@H]1CCCC(=O)N1C3)n2C	i
COc1cccc(C2CC(c3cccs3)=NN2C(=O)CSC2CCCCC2)c1OC (stereo not drawn)	44%*
O=C(NCCO)c1cccc(I)c1	i
CCSc1nc2c(c(=O)[nH]1)C(c1cccc(Br)c1)C1=C(CCCC1=O)N2 (stereo not drawn)	i
CC1=C(C(=O)Nc2ccccc2)C(c2ccco2)C(C#N)=C(SCC(=O)c2ccccc2)N1 (stereo not drawn)	i
Cn1ccnc1SCCNc1nc2nonc2nc1N1CCSCC1	i
Cn1c(=O)c2c3c(sc2n2cnnc12)CC(C(C)(C)C)CC3 (stereo not drawn)	i
COc1ccc(CN2C[C@H](O)C[C@H]2c2nc(Cc3ccc(F)cc3Cl)no2)c2ccccc12	i
COc1ccc(N2CCN(c3ccc([N+](=O)[O-])c4cccnc34)CC2)c([N+](=O)[O-])c1	55%*
O=[N+]([O-])c1ccc(C2Nc3c(cccc3C(F)(F)F)C3C=CCC32)cc1 (stereo not drawn)	i
O=C1CCC(C(=O)N2CCC(Cn3cccn3)CC2)CN1CCCN1CCOCC1 (stereo not drawn)	i
CC1CCCCC1NC(=O)C1CCC(CNS(=O)(=O)c2cccc3nsnc23)CC1 (stereo not drawn)	i
CCC(C)NC(=O)Cn1c(=O)n(Cc2ccc(C(=O)NC)cc2)c(=O)c2cc(OC)c(OC)cc21 (stereo not drawn)	i
OCCNc1ncnc2oc(-c3ccccc3)c(-c3ccccc3)c12	35%*
O=c1[nH]c(Nc2ccc(F)cc2)nnc1Cc1ccc(Cl)cc1	i

High-throughput results as filed in PubChem BioAssay.
